Several values for one entry are separate records, joined by “and”; a condition that tells them apart may be missing. Equal entries are not always repeated. About 79,000 compounds went through this panel and 15% of them were active in at least one assay; those are over-represented in the sample as a whole. Rule as the data show it: active = growth inhibition above about 70%; inactive = the rest.
Tests used:
[1] = NCI Yeast Anticancer Drug Screen. Data for the rad50 strain (AID 155);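 also: 0% = growth of vehicle-only cultures of the same strain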; conditions: S. cerevisiae rad50 strain growth inhibition, hits give high values; at 50.0 µM unless noted
In short: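 Yeast carrying a defined DNA repair defect were exposed to test compounds, and growth was compared with vehicle-treated controls to give percent inhibition.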

[2] = NCI Yeast Anticancer Drug Screen. Data for the mec2-1 strain (AID 157); conditions: S. cerevisiae mec2-1 strain, hits give high values; at 50.0 µM unless noted
In short: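 Mutant yeast (mec2-1) grown with compound; growth inhibition relative to vehicle control reported.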

[3] = NCI Yeast Anticancer Drug Screen. Data for the sgs1 mgt1 strain (AID 161);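 also: 0% = growth of cultures given vehicle only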; conditions: S. cerevisiae sgs1 mgt1 strain, hits give high values; at 50.0 µM unless noted
In short: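 Growth of a repair-deficient yeast mutant was monitored after compound treatment and expressed as inhibition relative to vehicle-treated cultures.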

[4] = NCI Yeast Anticancer Drug Screen. Data for the cln2 rad14 strain (AID 165);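 also: 0% = growth equal to vehicle treated cultures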; conditions: S. cerevisiae cln2 rad14 strain, hits give high values; at 50.0 µM unless noted
In short: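 Readout is yeast growth inhibition versus vehicle-treated controls, using a strain with cln2 and rad14 alterations exposed to compound.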

[5] = NCI Yeast Anticancer Drug Screen. Data for the bub3 strain (AID 167); conditions: S. cerevisiae bub3 mutant strain, hits give high values; at 50.0 µM unless noted
In short: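 Compounds were applied to a genetically altered yeast strain carrying a cell-cycle control defect. Growth inhibition was scored against vehicle-treated controls.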

[6] = NCI Yeast Anticancer Drug Screen. Data for the mlh1 rad18 strain (AID 175); conditions: S. cerevisiae mlh1 rad18 strain growth inhibition, hits give high values; at 50.0 µM unless noted
In short: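 Genetically defined yeast (DNA repair-deficient) exposed to compounds; growth inhibition determined relative to vehicle.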

Measured: growth inhibition

COc1ccc(C(=O)CC(c2ccccc2)C(C#N)c2ccccc2)cc1 (stereo not given)
inactive: [1] 1.8% and -5.7% | [2] 5.6% and -8.55% | [3] -6.2% and 26.1% | [4] -107% and -72.5% | [5] 8.95% and -5.05% | [6] -7% and 8.5%

NC(=S)/N=C/c1c(O)c2ccccc2oc1=O
inactive: [1] -15.8% | [2] 3.95% | [3] -37.5% | [4] 3.5% | [5] -12.7% | [6] -35%

O=C(O)CNC(=O)CNC(=O)CNC(=O)C(CSC(c1ccccc1)(c1ccccc1)c1ccccc1)NC(=O)OCc1ccccc1 (stereo not given)
inactive: [1] 20.4% | [2] 4.5% | [3] -13.7% | [4] 22.1% | [5] 10.7% | [6] 4.9%

CC1=C(N2CCOCC2)C(N2CCOCC2)C(C)C1=O (stereo not given)
inactive: [1] 16.8% | [2] -5.25% | [3] -4.8% | [4] 13.7% | [5] 9.1% | [6] 3%

CC(C)(C)NSc1nc2ccccc2s1
inactive: [1] -21.8% | [2] 2.45% | [3] -12.7% | [4] 4.2% | [5] -2.5% | [6] -8.5%

Cc1nc2c(c(=O)[nH]1)C(c1ccccc1)C(C)(C)O2 (stereo not given)
inactive: [1] 3.6% | [2] -23.3% | [3] -3.6% | [4] -4.5% | [5] 6.15% | [6] 6.85%

N#Cc1ccc(-c2ccc(C#N)cc2)cc1
inactive: [1] -19.4% | [2] -23.3% | [3] -14.1% | [4] 9.05% | [5] -20.1% | [6] 7.05%

CCN(CC)CCN(CC)C(=S)Nc1ccccc1
inactive: [1] 1.75% | [2] 21.2% | [3] 23.2% | [4] -4.65% | [5] 2% | [6] 12.2%

CC1(O)CC(=O)c2c(cc3ccc(-c4c5c(c(O)c6c(O)cccc46)C(=O)CC(C)(O)C5)c(O)c3c2O)C1 (stereo not given)
inactive: [1] 54.1% | [2] 48.1% | [3] 35.5% | [4] 23.8% | [5] 19.7% | [6] 9.95%

O=C(CCC(=O)c1ccccc1)NCc1ccccc1
inactive: [1] 11.2% | [2] -6.2% | [3] 4.4% | [4] 5.55% | [5] 6.5% | [6] 2.1%

C=CC(=O)OCCN(CCCC)CCCC
inactive: [1] -12.9% | [2] -0.2% | [3] -10.9% | [4] -10.8% | [5] 6.75% | [6] 21.5%

CC(C)C(=O)Nc1ccc(S(=O)(=O)Nc2ccc(N)cc2O)cc1
inactive: [1] -6.8% | [2] 6.6% | [3] 25.1% | [4] 1.25% | [5] 20.1% | [6] -0.75%

c1ccc(-n2ncn[n+]2-c2ccccc2)cc1
inactive: [1] 6.55% | [2] 4.4% | [3] -0.3% | [4] 28.4% | [5] 32.8% | [6] 5.15%

CCCCN(CCCC)C(=N)c1ccccc1C
inactive: [1] 4.8% | [2] -13.9% | [3] 10.9% | [4] -23.6% | [5] 1.55% | [6] -3.35%

O=C(Cc1csc2ccccc12)NCC1CC1
inactive: [1] -17.4% | [2] -19.1% | [3] -0.45% | [4] 2.45% | [5] 11% | [6] -3.55%

CC1Nc2ccccc2C1C (stereo not given)
inactive: [1] -35.2% | [2] -49% | [3] -62.1% | [4] 7.05% | [5] -59.6% | [6] -12.5%

CCN(CC)N=Nc1ccc(C(=O)O)cc1
inactive: [1] 9.55% | [2] 1.7% | [3] -10.1% | [4] -8.8% | [5] 5.85% | [6] -2%

Cc1cc(C)nc(NS(=O)(=O)c2ccc(Nc3c4ccccc4nc4c(C(=O)Nc5ccc(S(=O)(=O)Nc6cc(C)on6)cc5)ccc(Cl)c34)cc2)n1
inactive: [1] 32.9% | [2] 45.1% | [3] 23.1% | [4] 42.2% | [5] 18.9% | [6] 41.5%

CCOC(=O)/C(F)=C/c1ccc(C#N)cc1
inactive: [1] 29.3% | [2] -19.9% | [3] -4.25% | [4] 3.7% | [5] 8.35% | [6] 15.8%

N=C1OCCN1/N=C/c1ccc([N+](=O)[O-])o1
inactive: [1] 33.4% | [2] -2.3% | [3] 66.8% | [4] -3.5% | [5] 20.6% | [6] 52.2%

COC(=O)c1cc(OCC#CC#CCOc2ccc(O)c(C(=O)OC)c2)ccc1O
inactive: [1] 3% | [2] -5.8% | [3] 9.65% | [4] -1.2% | [5] -4.15% | [6] 14.1%

CCCCCCCS(=O)c1nc2ccccc2s1 (stereo not given)
inactive: [1] 37.2% | [2] 15.2% | [3] 60.9% | [4] 20.2% | [5] 42.8% | [6] 27.6%

C/C=C/Cc1n[nH]c(=O)c2c(C)[nH]nc12
inactive: [1] -13% | [2] -13.4% | [3] -9.55% | [4] -13.8% | [5] -5.85% | [6] -17.9%

c1ccc(CN(Cn2cccn2)Cn2cccn2)nc1
inactive: [1] 7.15% | [2] -9% | [3] 23.1% | [4] 23.9% | [5] -0.4% | [6] 34.8%

CC1(c2ccccc2)C(=O)c2ccccc2-c2ccccc21 (stereo not given)
inactive: [1] 63.5% | [2] 48.4% | [3] 63.8% | [4] 3.45% | [5] 24.7% | [6] 24%

CC(=O)CSc1c(-c2ccccc2)c(=O)n(-c2ccccc2)c(=S)n1-c1ccccc1
inactive: [1] -3.8% | [2] -10.1% | [3] -13.2% | [4] -2.3% | [5] -8.5% | [6] 3.85%

CCOCCC(=O)OCCCl
inactive: [1] 29.2% | [2] 9.4% | [3] 13.3% | [4] 10.1% | [5] 15.7% | [6] 22.9%

COC(=O)C(Cc1ccccc1)N=Cc1c(O)c(O)c(C(C)C)c2cc(C)c(-c3c(C)cc4c(C(C)C)c(O)c(O)c(C=NC(Cc5ccccc5)C(=O)OC)c4c3O)c(O)c12 (stereo not given)
inactive: [1] 19.7% | [2] 9.7% | [3] 11.7% | [4] 17.1% | [5] 16.1% | [6] 4.75%

O=C(Cc1nc2ccccc2s1)C(=O)Nc1cccc(C(F)(F)F)c1
inactive: [1] -4.95% | [2] 8.75% | [3] -10.7% | [4] 7.95% | [5] 6.1% | [6] -6%

CCCCCCc1cc2cc(-c3csc(CC#N)n3)c(=O)oc2cc1O
inactive: [1] 13.1% | [2] 14.1% | [3] -29.2% | [4] -6.6% | [5] -32.8% | [6] -32%

Cc1nc(-c2cccnc2)sc1C(=O)CC(=O)C(=O)Nc1cccc(NC(=O)C(=O)CC(=O)c2sc(-c3cccnc3)nc2C)n1
inactive: [1] 20.2% | [2] -0.75% | [3] -21.6% | [4] 0.1% | [5] -12.9% | [6] 6.85%

CSc1nc(C)cc(=O)[nH]1
inactive: [1] -12.1% | [2] -2.95% | [3] -17.9% | [4] 20% | [5] 5.5% | [6] -13.3%

CN1CC2=C(NC(=S)NC2c2ccc(Cl)cc2)/C(=C/c2ccc(Cl)cc2)C1 (stereo not given)
inactive: [1] -7.95% | [2] 4.45% | [3] 7.45% | [4] 14.4% | [5] 29.2% | [6] 4.15%

CSc1nnc(CCC(=O)Nc2cc(Cl)ccc2Cl)o1
inactive: [1] 40.7% | [2] 44.8% | [3] 28.9% | [4] 15.7% | [5] 54.5% | [6] 9.05%

Nc1ccc2c(O)cc(S(=O)(=O)O)cc2c1
inactive: [1] 39% and 26.9% | [2] 5.1% and 0.25% | [3] 4.5% and -20.9% | [4] -29.1% and -73% | [5] 19.6% and 4.85% | [6] 3.7% and 10.4%

CCOC(CN)(OCC)c1ccncc1
inactive: [1] 10.9% | [2] 14.2% | [3] 8.65% | [4] -27.1% | [5] 11.2% | [6] -0.05%

CC(=O)c1cc(Cc2cc(C)cc(C)c2O)c(O)c(Cc2cc(C)cc(C)c2O)c1
inactive: [1] 18.9% | [2] 11.6% | [3] 28.9% | [4] 33.7% | [5] 17.4% | [6] 4.05%

CN(C)c1cccc2ccccc12
inactive: [1] -1.25% | [2] 9.1% | [3] 20.7% | [4] -24.3% | [5] 6% | [6] 18.9%

CC1(C)CC(=O)C=C(NCc2ccccc2)C1
inactive: [1] -0.95% | [2] -2.6% | [3] -8.35% | [4] -24.9% | [5] -19.1% | [6] 11.2%

CN(C)C(=O)Sc1cccc([N+](=O)[O-])c1
inactive: [1] 9.5% | [2] -14.9% | [3] -21.8% | [4] -38.3% | [5] 10.5% | [6] -25.6%

— PubChem BioAssay (NCI)
